In the supplement of paper PMC8728848:
About 410 targets per protein were measured; listed, in parts, are those with the strongest signals and a random draw of the rest.

Key:
Assay in all cases: glycan array binding signal (z-score within array); higher = stronger binding
Conditions in all cases: glycan notation: IUPAC condensed, linker removed
[1] = molecular target: Fuc(a1-2)Gal(b1-3)GalNAc(b1-4)[Neu5Ac(a2-3)]Gal(b1-4)Glc
Summary of the method: (§1)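 Glycan array binding is given as a within-array Z-score, which can be read as non-binding when negative. The arrays, 3228 of them, came from the Consortium for Functional Glycomics database and were retained only where the protein sequence was available. Z-scores were averaged across arrays of the same protein sequence at different concentrations or buffers and across linkers.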

[2] = molecular target: Fuc(a1-2)[Gal(a1-4)]Gal(b1-4)GlcNAc
Summary of the method: as §1

[3] = molecular target: Fuc(a1-2)[GalNAc(a1-3)]Gal(b1-3)GalNAc(b1-3)Gal(a1-4)Gal(b1-4)Glc
Summary of the method: as §1

[4] = molecular target: Fuc(a1-2)[GalNAc(a1-3)]Gal(b1-4)GlcNAc(b1-3)Gal(b1-4)GlcNAc
Summary of the method: as §1

[5] = molecular target: Fuc(a1-3)[Gal(b1-4)]GlcNAc
Summary of the method: as §1

[6] = molecular target: Fuc(a1-3)[Gal(b1-4)]GlcNAc(b1-6)GalNAc
Summary of the method: as §1

[7] = molecular target: Fuc(a1-4)GlcNAc
Summary of the method: as §1

[8] = molecular target: Gal(a1-3)Gal(b1-3)GlcNAc(b1-2)Man(a1-3)[Gal(a1-3)Gal(b1-3)GlcNAc(b1-2)Man(a1-6)]Man(b1-4)GlcNAc(b1-4)GlcNAc
Summary of the method: as §1

[9] = molecular target: Gal(a1-3)Gal(b1-3)[Fuc(a1-4)]GlcNAc(b1-2)Man(a1-3)[Gal(a1-3)Gal(b1-3)[Fuc(a1-4)]GlcNAc(b1-2)Man(a1-6)]Man(b1-4)GlcNAc(b1-4)GlcNAc
Summary of the method: as §1

[10] = molecular target: Gal(a1-3)Gal(b1-4)GlcNAc(b1-2)Man(a1-3)[Gal(a1-3)Gal(b1-4)GlcNAc(b1-2)Man(a1-6)]Man(b1-4)GlcNAc(b1-4)GlcNAc
Summary of the method: as §1

[11] = molecular target: Gal(a1-3)Gal(b1-4)GlcNAc(b1-3)GalNAc
Summary of the method: as §1

[12] = molecular target: Gal(a1-3)[Gal(a1-4)]Gal(b1-4)GlcNAc
Summary of the method: as §1

[13] = molecular target: Gal(a1-4)Gal(b1-3)GlcNAc(b1-2)Man(a1-3)[Gal(a1-4)Gal(b1-3)GlcNAc(b1-2)Man(a1-6)]Man(b1-4)GlcNAc(b1-4)GlcNAc
Summary of the method: as §1

[14] = molecular target: Gal(b1-3)GlcNAc(b1-2)Man(a1-3)[GlcNAc(b1-4)][Gal(b1-3)GlcNAc(b1-2)Man(a1-6)]Man(b1-4)GlcNAc(b1-4)GlcNAc
Summary of the method: as §1

[15] = molecular target: Gal(b1-3)GlcNAc(b1-3)GalNAc
Summary of the method: as §1

[16] = molecular target: Gal(b1-3)[Fuc(a1-4)]GlcNAc(b1-3)Gal(b1-4)[Fuc(a1-3)]GlcNAc
Summary of the method: as §1

[17] = molecular target: Gal(b1-4)GlcNAc(a1-6)Gal(b1-4)GlcNAc
Summary of the method: as §1

[18] = molecular target: Gal(b1-4)GlcNAc(b1-3)Gal(b1-3)GalNAc
Summary of the method: as §1

[19] = molecular target: Gal(b1-4)GlcNAc(b1-3)Gal(b1-3)GlcNAc
Summary of the method: as §1

[20] = molecular target: Gal(b1-4)GlcNAc(b1-3)Gal(b1-4)GlcNAc
Summary of the method: as §1

[21] = molecular target: Gal(b1-4)GlcNAc(b1-3)Gal(b1-4)GlcNAc(b1-2)[Gal(b1-4)GlcNAc(b1-3)Gal(b1-4)GlcNAc(b1-6)]Man(a1-6)[Gal(b1-4)GlcNAc(b1-3)Gal(b1-4)GlcNAc(b1-2)Man(a1-3)]Man(b1-4)GlcNAc(b1-4)[Fuc(a1-6)]GlcNAc
Summary of the method: as §1

[22] = molecular target: Gal(b1-4)GlcNAc(b1-3)Gal(b1-4)GlcNAc(b1-3)Gal(b1-4)GlcNAc(b1-2)[Gal(b1-4)GlcNAc(b1-3)Gal(b1-4)GlcNAc(b1-3)Gal(b1-4)GlcNAc(b1-6)]Man(a1-6)[Gal(b1-4)GlcNAc(b1-3)Gal(b1-4)GlcNAc(b1-3)Gal(b1-4)GlcNAc(b1-2)Man(a1-3)]Man(b1-4)GlcNAc(b1-4)[Fuc(a1-6)]GlcNAc
Summary of the method: as §1

[23] = molecular target: Gal(b1-4)GlcNAc(b1-3)Gal(b1-4)GlcNAc(b1-3)Gal(b1-4)GlcNAc(b1-3)Gal(b1-4)GlcNAc(b1-2)Man(a1-3)[Gal(b1-4)GlcNAc(b1-3)Gal(b1-4)GlcNAc(b1-3)Gal(b1-4)GlcNAc(b1-3)Gal(b1-4)GlcNAc(b1-2)Man(a1-6)]Man(b1-4)GlcNAc(b1-4)[Fuc(a1-6)]GlcNAc
Summary of the method: as §1

[24] = molecular target: Gal(b1-4)GlcNAc(b1-3)Gal(b1-4)GlcNAc(b1-3)Gal(b1-4)GlcNAc(b1-3)Gal(b1-4)GlcNAc(b1-2)[Gal(b1-4)GlcNAc(b1-3)Gal(b1-4)GlcNAc(b1-3)Gal(b1-4)GlcNAc(b1-3)Gal(b1-4)GlcNAc(b1-6)]Man(a1-6)[Gal(b1-4)GlcNAc(b1-3)Gal(b1-4)GlcNAc(b1-3)Gal(b1-4)GlcNAc(b1-3)Gal(b1-4)GlcNAc(b1-2)Man(a1-3)]Man(b1-4)GlcNAc(b1-4)[Fuc(a1-6)]GlcNAc
Summary of the method: as §1

[25] = molecular target: Gal(b1-4)GlcNAc(b1-3)Gal(b1-4)GlcNAc(b1-3)Gal(b1-4)GlcNAc(b1-3)Gal(b1-4)GlcNAc(b1-3)Gal(b1-4)GlcNAc(b1-2)Man(a1-3)[Gal(b1-4)GlcNAc(b1-3)Gal(b1-4)GlcNAc(b1-3)Gal(b1-4)GlcNAc(b1-3)Gal(b1-4)GlcNAc(b1-3)Gal(b1-4)GlcNAc(b1-2)Man(a1-6)]Man(b1-4)GlcNAc(b1-4)[Fuc(a1-6)]GlcNAc
Summary of the method: as §1

B1: GS13971A-bth-447-22-447 (Bacteroides thetaiotaomicron) (protein)
chain: EDVDNERSKGMFSASQSGFSTIEVYDLGPLNKIDLSIAKAGLEDTGGTVTFSVEQSLLDSLNNADGTSYQLLPPECYTIENATYSVSPGGDRRVTGGSLVYDPHKIYNLCGFDELKYVLPLRVSSTGTPMNSDRTATLYGFIVKEAIVRLASTGGDFVVEGGTTTSPMNLDTEISFENEWDLTTSFATKGADYVDNYNSANSTYYIPLPSDFYTLPDVTIAKGKTTGGSAISLLGETLPPGNYLLPVSLGGLSGQGDASINIDKETVANYFVIKQGGPINRDHWTVTANTEEKTGEVSAAYPHNGQTISLIDGEINTFWHSKWQGGEVAPPYEIILDMGKENSVSQLGLIARQNALTSMNLEIYAGDDGETWNLIGKYFFDGSIKTEQMVPVKACDARWIRIYIPTLGSGSSVGHLAEIYVYGTDK
- glycan array binding signal (z-score) [1]: -0.611
- glycan array binding signal (z-score) [2]: 1.4
- glycan array binding signal (z-score) [3]: -0.418
- glycan array binding signal (z-score) [4]: -0.622
- glycan array binding signal (z-score) [5]: 0.548
- glycan array binding signal (z-score) [6]: 0.414
- glycan array binding signal (z-score) [7]: 12.2
- glycan array binding signal (z-score) [8]: -0.916
- glycan array binding signal (z-score) [9]: 0.437
- glycan array binding signal (z-score) [10]: 0.313
- glycan array binding signal (z-score) [11]: 0.741
- glycan array binding signal (z-score) [12]: 3.1
- glycan array binding signal (z-score) [13]: 0.513
- glycan array binding signal (z-score) [14]: 0.373
- glycan array binding signal (z-score) [15]: 0.748
- glycan array binding signal (z-score) [16]: 1.09
- glycan array binding signal (z-score) [17]: 0.525
- glycan array binding signal (z-score) [18]: -0.104
- glycan array binding signal (z-score) [19]: 0.498
- glycan array binding signal (z-score) [20]: -1.12
- glycan array binding signal (z-score) [21]: 2.62
- glycan array binding signal (z-score) [22]: 0.617
- glycan array binding signal (z-score) [23]: 2.21
- glycan array binding signal (z-score) [24]: 2.31
- glycan array binding signal (z-score) [25]: 2.91
